What all share (assay): NCI-60 one-dose screen, 48 h (100 = growth as untreated, 0 = no growth, -100 = all killed)
The test system of test [1] is NCI-H23 lung. Particulars: 10 µM unless noted.
In test [2] the test system is NCI-H226 lung. The note with it: 10 µM unless noted.
The subject of test [3] is NCI-H322M lung. Particulars: 10 µM unless noted.
Test [4] deals with HOP-62 NSCLC. Particulars: 10 µM unless noted.
Test [5] concerns HOP-92 NSCLC. Particulars: 10 µM.
Test [6] concerns NCI-H522 lung. Particulars: 10 µM.
In test [7] the test system is A549/ATCC NSCLC. The note with it: 10 µM unless noted.
Test [8] concerns 786-0 renal. Particulars: 10 µM unless noted.
For test [9], the system named is COLO 205 colon. The note with it: 10 µM unless noted.
For test [10], the system named is DU-145 prostate. Particulars: 10 µM unless noted.
Test [11] deals with K-562 leukemia. The note with it: 10 µM unless noted.
The test system of test [12] is MDA-MB-231 breast. The note with it: 10 µM unless noted.
The test system of test [13] is RXF 393 renal. Particulars: 10 µM unless noted.
Test [14] deals with SF-268 CNS. The note with it: 10 µM unless noted.
Test [15] concerns SF-295 CNS. Particulars: 10 µM unless noted.
For test [16], the system named is SF-539 CNS. Particulars: 10 µM unless noted.
Test [17] has as its system UACC-257 melanoma. The note with it: 10 µM unless noted.
The test system of test [18] is M14 melanoma. The note with it: 10 µM unless noted.
The test system of test [19] is MALME-3M melanoma. The note with it: 10 µM unless noted.

The panel holds about 83,000 compounds, 20% with a hit somewhere; the sample as a whole holds those more often.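 Testing used 96-well plates and a 48-hour single-concentration exposure. Example: -40 means 40% of the starting cells died.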 Values without a mark were called inactive. Activity calls are given as the source filed them. The calls were made as follows: active = growth percent below 10; inactive = the rest.

Turning to `O=C1c2cc([N+](=O)[O-])ccc2-c2cc(Cl)c(NC(=O)C(F)(F)F)cc21`, the growth in test [1] is 95.3%; in test [2], 101%; in [3], 103%; in [4], 106%; in [5], 99.4%; in test [6], 113%. Further, the growth in [7] is 108%; in [8], 108%; in [9] it was 95.9%; in test [10], 112%; in test [11], 88.6%; in test [12] it was 109%. The growth in test [13] was 87.5%; in test [14], 107%; in test [15], 111%; in test [16] it was 95.4%; in [17], 128%; in test [18] it was 110%.
Consider `COc1ccc2cc(C(C)C(=O)Nc3ccc(S(=O)(=O)Nc4cc(C)on4)cc3)ccc2c1` (stereo not given), for which the growth in [1] is 101%; in [2], 106%; in test [3], 108%; in test [4] it was 88.5%; in test [5], 102%; in [6], 89.7%. In addition, the growth in test [7] was 86.2%; in test [8] it was 102%; in test [9] it was 115%; in test [10] it was 115%; in test [11], 95%; in [19] it was 115%. Also, the growth in test [12] was 117%; in test [13], 92%; in test [14], 100%; in [15], 105%; in [16] it was 97.4%; in test [18] it was 103%.
Turning to `CC([C@H]1CC=C2C3CCC4=C[C@@H](N(C)C)CC[C@]4(C)C3CC[C@@]21C)N(C)C` (stereo not given in full), the growth is 51.9% in [1]; 47.9% in test [2]; 83.3% in test [3]; -19.4% (active) in test [4]; 70.2% in test [5]; 98.2% in test [6]. Also, the growth in test [7] is 72%; in [8] it was -5.65% (active); in test [9] it was -65.1% (active); in [10], 57%; in test [19] it was 83.9%; in [12], -6.46% (active). For the same compound, the growth is 2.29% (active) in [14]; -86.8% (active) in test [15]; 4.25% (active) in test [16]; 17.9% in test [17]; -56.8% (active) in test [18].
Regarding `CN1CCN(Cc2ccc(NC(=O)c3ccc(C#Cc4c(N)ncc5ccc(F)cc45)cc3)cc2C(F)(F)F)CC1`, the growth in test [1] is -80.4% (active); in test [2] it was 55.1%; in test [3], -49% (active); in test [4] it was -39.2% (active); in [5], -2% (active); in [6], -85.2% (active). For the same compound, the growth in test [7] was -49.1% (active); in test [8], -56.6% (active); in test [10] it was -46.5% (active); in [11], -44.5% (active); in test [19], -88.1% (active); in test [12], -72.5% (active). Further, the growth in test [13] is -43.5% (active); in test [14], -21.1% (active); in test [15], -56.7% (active); in test [16], -90% (active); in [17] it was -58.5% (active); in test [18], -89.2% (active).
On to `CCCCCCCCCCCCCCCCC(=O)O.CCCCCCCCCCCCCCCCCC(=O)O.CCCCCCCCCCCCCCCCCC(=O)O.CCCCCCCCCCCCCCCCCC(=O)O.CCCCCCCCCCCCCCCCCC(=O)O.CO[CH-]OC12COC1CC(O)C1(C)C(O)C(OC(C)O)C3=C(C)C(OC(=O)C(O)C([NH-])c4ccccc4)CC(O)(C(OC(=O)c4ccccc4)C21)C3(C)C.[Cu+].[Zn].[Zn].[Zn].[Zn].[Zn]` (stereo not given), for which the growth in [1] is 43.6%; in [2], 73.2%; in test [3], 28.6%; in [4], 56.4%; in test [5], 41.5%; in test [6] it was 16.4%. Also, the growth was 27.8% in test [7]; 41.7% in test [8]; 14.7% in test [9]; 8.31% (active) in test [11]; 69.5% in test [19]; 13.8% in test [12]. Besides, the growth is 24.3% in test [13]; 47.6% in test [14]; 16.5% in test [15]; 80.6% in test [17]; 35.5% in [18].
For `CCS(=O)(=O)N[C@@H]1O[C@H](COC(C)=O)C(OC(C)=O)[C@H](OC(C)=O)C1OC(C)=O` (stereo not given in full), the growth was 102% in [1]; 109% in test [2]; 115% in test [3]; 87.8% in test [4]; 95.4% in test [5]; 83.7% in test [6]. In addition, the growth was 88.7% in [7]; 104% in test [8]; 113% in [9]; 105% in test [10]; 99.4% in test [11]; 115% in [19]. Besides, the growth is 110% in [12]; 88.1% in test [13]; 94.4% in test [14]; 111% in [15]; 95.1% in test [16]; 109% in test [18].
With `Cc1ncc(C(=O)Nc2ccc(CN3CCN(C)CC3)c(C(F)(F)F)c2)cc1C#Cc1c(N)ncc2ccc(F)cc12`, the growth in test [1] is -79.4% (active); in [2], 19.5%; in test [3], -89.7% (active); in [4] it was 15.9%; in test [5] it was -29.9% (active); in [6], 37.3%. The growth was -69.9% (active) in [7]; -70.5% (active) in test [8]; -88.6% (active) in test [10]; -57.1% (active) in [11]; -79.6% (active) in [19]; -88.9% (active) in test [12]. Moreover, the growth is -88.1% (active) in test [13]; 20% in [14]; 42% in test [15]; -93.6% (active) in test [16]; -18.6% (active) in test [17]; -74.9% (active) in test [18].
With `COc1ccccc1C(=O)Nc1cccc(-c2cc(=O)c3c(OC)c(OC)c(OC)cc3o2)c1`, the growth was 62.4% in test [1]; 58.4% in test [2]; 43.6% in test [3]; 57.8% in test [4]; -0.39% (active) in [5]; 44.3% in test [6]. For the same compound, the growth is 48.2% in test [7]; 45.3% in [8]; 44.9% in test [10]; 36.4% in test [11]; 65.5% in [19]; 51.3% in test [12]. Moreover, the growth in test [13] is 59%; in [14] it was 54.5%; in test [15], 59.2%; in test [16] it was 63.8%; in test [17] it was 61.5%; in [18], 41.5%.
As to `C/C=C(/C)C(=O)OC1C=C(CO)C(=O)C(OC(=O)C2(C)OC2C)C1C(C)C` (stereo not given), the growth in [1] was -63.1% (active); in test [2] it was -36.4% (active); in test [3], -3.37% (active); in [4] it was 0.921% (active); in test [5], -35.1% (active); in test [6], -79.5% (active). For the same compound, the growth in test [7] was -23.5% (active); in [8], -89.7% (active); in test [10], 6.72% (active); in test [11], 1.51% (active); in [19], -77.4% (active); in test [12] it was 1.48% (active). Besides, the growth in [13] is -74.3% (active); in [14], 13.3%; in test [15], -20.5% (active); in [16], -65.6% (active); in [17], -9.59% (active); in [18], -49.2% (active).

The values are drawn from PubChem BioAssay (NCI).
